Common to all, as to assay: yeast three-hybrid, YBZ-1, SC-Leu-His + 0.5 mM 3-AT, 4 days
Common to all, as to settings: tags: N-Gal4 AD-HA kept; label: inside an RPR1-promoter hybrid RNA with tandem MS2 sites; ssRNA

One experiment addresses PUM1 PUF domain R3-SCP (Homo sapiens, UniProt Q14671 828-1176, C935S;R936C;Q939P). An outline of the steps: (§1)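 A centromeric plasmid in strain YBZ-1 co-expressed Pumilio-1 PUF domain libraries, randomized at the three base-contacting residues of each repeat, with matching RNA elements; the strain carries a LexA–MS2 coat fusion and a HIS3 reporter. After four days on SC-Leu (input) or SC-Leu-His + 0.5 mM 3-AT (selection), the repeat regions were PCR-amplified and Illumina-sequenced. The interaction score is the log change in variant frequency from input to selection, using log2 and a pseudocount of 1 where absent.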

In another experiment the target is PUM1 PUF domain R3-FRR (Homo sapiens, UniProt Q14671 828-1176, C935F;Q939R). A digest of the protocol: as §1
In the next experiment the target is PUM1 PUF domain R3-GIR (Homo sapiens, UniProt Q14671 828-1176, C935G;R936I;Q939R). An outline of the steps:
as §1

A further experiment addresses PUM1 PUF domain R3-AAE (Homo sapiens, UniProt Q14671 828-1176, C935A;R936A;Q939E). A digest of the protocol: as §1
In the next experiment the target is PUM1 PUF domain R3-TRC (Homo sapiens, UniProt Q14671 828-1176, C935T;Q939C). An outline of the steps:
as §1

The target in a further experiment is PUM1 PUF domain R4-SRG (Homo sapiens, UniProt Q14671 828-1176, N971S;H972R;Q975G). An outline of the steps:
as §1

For a further experiment, the target named is PUM1 PUF domain R4-FNM (Homo sapiens, UniProt Q14671 828-1176, N971F;H972N;Q975M). A digest of the protocol:
as §1

In the next experiment the target is T1, PUM1 PUF domain R6-VFK (Homo sapiens, UniProt Q14671 828-1176, N1043V;Y1044F;Q1047K).
T1 sequence: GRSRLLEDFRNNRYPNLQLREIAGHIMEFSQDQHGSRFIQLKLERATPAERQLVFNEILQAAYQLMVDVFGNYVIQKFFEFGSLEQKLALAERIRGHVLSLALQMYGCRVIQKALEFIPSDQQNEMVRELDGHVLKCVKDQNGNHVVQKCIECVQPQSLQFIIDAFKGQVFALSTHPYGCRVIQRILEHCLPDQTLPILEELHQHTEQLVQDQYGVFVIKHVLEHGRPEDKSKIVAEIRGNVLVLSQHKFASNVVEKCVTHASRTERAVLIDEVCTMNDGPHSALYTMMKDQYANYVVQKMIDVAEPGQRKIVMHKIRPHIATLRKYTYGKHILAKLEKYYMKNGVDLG
An outline of the steps: as §1

For a further experiment, the target named is PUM1 PUF domain R7-RRH (Homo sapiens, UniProt Q14671 828-1176, S1079R;N1080R;E1083H). An outline of the steps:
as §1

For the next experiment, the target named is PUM1 PUF domain R7-ISS (Homo sapiens, UniProt Q14671 828-1176, S1079I;N1080S;E1083S). A digest of the protocol: as §1
In the next experiment the target is PUM1 PUF domain R5-LKL (Homo sapiens, UniProt Q14671 828-1176, C1007L;R1008K;Q1011L). A digest of the protocol:
as §1

Another experiment deals with PUM1 PUF domain R3-RVN (Homo sapiens, UniProt Q14671 828-1176, C935R;R936V;Q939N). An outline of the steps:
as §1

For the next experiment, the target named is PUM1 PUF domain R3-RPD (Homo sapiens, UniProt Q14671 828-1176, C935R;R936P;Q939D). An outline of the steps: as §1
A further experiment deals with PUM1 PUF domain R2-PFQ (Homo sapiens, UniProt Q14671 828-1176, N899P;Y900F). A digest of the protocol:
as §1

The target of the next experiment is PUM1 PUF domain R5-LHD (Homo sapiens, UniProt Q14671 828-1176, C1007L;R1008H;Q1011D). An outline of the steps: as §1
In another experiment the target is PUM1 PUF domain R4-EHG (Homo sapiens, UniProt Q14671 828-1176, N971E;Q975G). An outline of the steps: as §1
A further experiment concerns the target T2, PUM1 PUF domain R6-SFK (Homo sapiens, UniProt Q14671 828-1176, N1043S;Y1044F;Q1047K).
T2 sequence: T1 sequence with V216S
An outline of the steps: as §1

In another experiment the target is PUM1 PUF domain R3-LYI (Homo sapiens, UniProt Q14671 828-1176, C935L;R936Y;Q939I). A digest of the protocol: as §1
The target in the next experiment is PUM1 PUF domain R4-RMQ (Homo sapiens, UniProt Q14671 828-1176, N971R;H972M). A digest of the protocol:
as §1

A further experiment has as its target PUM1 PUF domain R8-PWI (Homo sapiens, UniProt Q14671 828-1176, N1122P;Y1123W;Q1126I). An outline of the steps:
as §1

We go through 13 sequences from paper PMC8384837, “Expanding the binding specificity for RNA recognition by a PUF domain”.

Changes are numbered by the printed parent chain.

“GGCUAGAACUAGUGGAUCCCCCGGCGCCCGGCGGCUCGAGCCCGGGUAAGUGUAAGUAGUCUGCAUGCCGCCGGGCGCCAUGCCUGCAGGUCGACUCUAGAAAACAUG”: the binding signal with PUM1 PUF domain R3-SCP was 3.88 log2 enrichment (interaction score); in the experiment with PUM1 PUF domain R3-FRR, 5.43 log2 enrichment (interaction score); with PUM1 PUF domain R3-GIR it was 3.07 log2 enrichment (interaction score); in the experiment with PUM1 PUF domain R3-AAE, 3.07 log2 enrichment (interaction score); in the experiment with PUM1 PUF domain R3-TRC it was 2.14 log2 enrichment (interaction score).

For “GGCUAGAACUAGUGGAUCCCCCGGCGCCCGGCGGCUCGAGCCCGGGUAAGUGUAUAUAGUCUGCAUGCCGCCGGGCGCCAUGCCUGCAGGUCGACUCUAGAAAACAUG”, the binding signal in the experiment with PUM1 PUF domain R4-SRG was 1.37 log2 enrichment (interaction score); with PUM1 PUF domain R4-FNM, 3.46 log2 enrichment (interaction score).

As to “GGCUAGAACUAGUGGAUCCCCCGGCGCCCGGCGGCUCGAGCCCGGGUAAGUGAAAAUAGUCUGCAUGCCGCCGGGCGCCAUGCCUGCAGGUCGACUCUAGAAAACAUG”, the binding signal with PUM1 PUF domain R6-VFK is 8.43 log2 enrichment (interaction score).

“GGCUAGAACUAGUGGAUCCCCCGGCGCCCGGCGGCUCGAGCCCGGGUAAGUUUAAAUAGUCUGCAUGCCGCCGGGCGCCAUGCCUGCAGGUCGACUCUAGAAAACAUG”: the binding signal with PUM1 PUF domain R7-RRH was 5.13 log2 enrichment (interaction score); with PUM1 PUF domain R7-ISS, 3.84 log2 enrichment (interaction score).

As for “GGCUAGAACUAGUGGAUCCCCCGGCGCCCGGCGGCUCGAGCCCGGGUAAGUGUCAAUAGUCUGCAUGCCGCCGGGCGCCAUGCCUGCAGGUCGACUCUAGAAAACAUG”, the binding signal in the experiment with PUM1 PUF domain R5-LKL is 4 log2 enrichment (interaction score).

As to “GGCUAGAACUAGUGGAUCCCCCGGCGCCCGGCGGCUCGAGCCCGGGUAAGUGUAAUUAGUCUGCAUGCCGCCGGGCGCCAUGCCUGCAGGUCGACUCUAGAAAACAUG”, the binding signal was 3.31 log2 enrichment (interaction score) in the experiment with PUM1 PUF domain R3-SCP; 4.09 log2 enrichment (interaction score) with PUM1 PUF domain R3-RVN; 2.42 log2 enrichment (interaction score) in the experiment with PUM1 PUF domain R3-FRR; 1.55 log2 enrichment (interaction score) with PUM1 PUF domain R3-GIR; 3.79 log2 enrichment (interaction score) with PUM1 PUF domain R3-RPD.

With “GGCUAGAACUAGUGGAUCCCCCGGCGCCCGGCGGCUCGAGCCCGGGUAAGUGUAAAAAGUCUGCAUGCCGCCGGGCGCCAUGCCUGCAGGUCGACUCUAGAAAACAUG”, the binding signal in the experiment with PUM1 PUF domain R2-PFQ is 4.24 log2 enrichment (interaction score).

Regarding “GGCUAGAACUAGUGGAUCCCCCGGCGCCCGGCGGCUCGAGCCCGGGUAAGUCUAAAUAGUCUGCAUGCCGCCGGGCGCCAUGCCUGCAGGUCGACUCUAGAAAACAUG”, the binding signal with PUM1 PUF domain R7-RRH was 4.29 log2 enrichment (interaction score).

As for “GGCUAGAACUAGUGGAUCCCCCGGCGCCCGGCGGCUCGAGCCCGGGUAAGUGCAAAUAGUCUGCAUGCCGCCGGGCGCCAUGCCUGCAGGUCGACUCUAGAAAACAUG”, in the experiment with PUM1 PUF domain R6-VFK, the binding signal was 1.94 log2 enrichment (interaction score).

On to “GGCUAGAACUAGUGGAUCCCCCGGCGCCCGGCGGCUCGAGCCCGGGUAAGUGUGAAUAGUCUGCAUGCCGCCGGGCGCCAUGCCUGCAGGUCGACUCUAGAAAACAUG”, for which the binding signal with PUM1 PUF domain R5-LHD was 2.82 log2 enrichment (interaction score).

As to “GGCUAGAACUAGUGGAUCCCCCGGCGCCCGGCGGCUCGAGCCCGGGUAAGUGUAAAUAGUCUGCAUGCCGCCGGGCGCCAUGCCUGCAGGUCGACUCUAGAAAACAUG”, the binding signal with PUM1 PUF domain R4-EHG is 2.3 log2 enrichment (interaction score); in the experiment with PUM1 PUF domain R4-SRG, 4.42 log2 enrichment (interaction score); in the experiment with PUM1 PUF domain R6-VFK, 3.04 log2 enrichment (interaction score); in the experiment with PUM1 PUF domain R3-TRC, 3.26 log2 enrichment (interaction score); with PUM1 PUF domain R5-LHD, 3.18 log2 enrichment (interaction score); in the experiment with PUM1 PUF domain R6-SFK it was 6.49 log2 enrichment (interaction score). In addition, the results for the binding signal with PUM1 PUF domain R3-LYI and with PUM1 PUF domain R4-RMQ were 4.35 log2 enrichment (interaction score) and 3.34 log2 enrichment (interaction score), respectively.

Consider “GGCUAGAACUAGUGGAUCCCCCGGCGCCCGGCGGCUCGAGCCCGGGUAAGCGUAAAUAGUCUGCAUGCCGCCGGGCGCCAUGCCUGCAGGUCGACUCUAGAAAACAUG”, for which, in the experiment with PUM1 PUF domain R8-PWI, the binding signal was 4.09 log2 enrichment (interaction score).

On to “GGCUAGAACUAGUGGAUCCCCCGGCGCCCGGCGGCUCGAGCCCGGGUAAGUGUACAUAGUCUGCAUGCCGCCGGGCGCCAUGCCUGCAGGUCGACUCUAGAAAACAUG”, for which the binding signal was 2.82 log2 enrichment (interaction score) in the experiment with PUM1 PUF domain R4-EHG, 0.54 log2 enrichment (interaction score) in the experiment with PUM1 PUF domain R4-SRG and 2.87 log2 enrichment (interaction score) with PUM1 PUF domain R4-FNM.
